{"source": "PubChem BioAssay AID588342", "about": "(National Center for Advancing Translational Sciences (NCATS), 2011)", "note": "Screen size: about 360,000 compounds; about 25,000 (6.9%) were called active. Roughly 9% stayed inconclusive and do not appear here. This excerpt belongs to a sample that is enriched for actives. Unmarked numbers belong to inactive results. Calls come from the whole dose curve; as a rule, active = well fitted inhibition curve with a large enough effect; inconclusive = small, poorly fitted or top-dose-only effect; inactive = flat fitted curve, though single readings scatter. Potency is the fitted concentration of half-maximal effect."}
{"molecular_target": "Luciferin 4-monooxygenase (Photinus pyralis) (UniProt P08659)", "sequence (P08659 whole entry, looked up)": "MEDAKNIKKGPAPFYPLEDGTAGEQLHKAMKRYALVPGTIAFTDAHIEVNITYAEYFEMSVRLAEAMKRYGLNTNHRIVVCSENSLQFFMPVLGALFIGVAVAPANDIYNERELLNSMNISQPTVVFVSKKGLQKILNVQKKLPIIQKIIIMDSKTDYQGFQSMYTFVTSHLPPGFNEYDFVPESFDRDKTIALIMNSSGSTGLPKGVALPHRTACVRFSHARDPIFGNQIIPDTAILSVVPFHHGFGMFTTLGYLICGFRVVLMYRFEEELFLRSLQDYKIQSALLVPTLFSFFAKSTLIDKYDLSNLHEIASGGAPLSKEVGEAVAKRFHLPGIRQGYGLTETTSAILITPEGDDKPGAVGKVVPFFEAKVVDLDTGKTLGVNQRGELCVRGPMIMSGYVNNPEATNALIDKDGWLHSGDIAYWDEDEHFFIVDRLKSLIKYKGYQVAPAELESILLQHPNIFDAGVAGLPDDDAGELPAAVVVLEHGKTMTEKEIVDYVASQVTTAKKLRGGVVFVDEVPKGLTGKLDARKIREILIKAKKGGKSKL", "assay": "qHTS profiling assay for firefly luciferase inhibitor/activator using purifed enzyme and Km concentrations of substrates (counterscreen for miR-21 project); note: nearly all actives have a fitted effect of over 55% in size;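 for activity change, negative = inhibition: plate controls were vehicle for no effect and reference inhibitor for full effect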", "settings": "purified FLuc, luminescence inhibition; series mostly up to 57.5 µM; activity change, negative = inhibition: at the top concentration", "outline": "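Purified P. pyralis luciferase (10nM final) with 10uM D-luciferin and 10uM ATP (Km levels) in 50mM Tris acetate pH 7.5, 10mM Mg acetate, 0.01% Tween-20, 0.05% BSA; qHTS 6-point titration, ~60 µM downward; luminescence read.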", "units": {"activity change, negative = inhibition": "%"}}
{"smiles": "Cc1ccc(CC(=O)Nc2ccc(S(=O)(=O)N3CCOCC3)cc2)cc1C", "activity change, negative = inhibition": -1.84}
{"smiles": "CC(C)(C)OC(=O)N1CCC(c2c(C(=O)NCc3ccccn3)cnn2-c2ccc(F)cc2)CC1", "activity change, negative = inhibition": 0.137}
{"smiles": "CC(C)COC(=O)c1ccc(NC(=O)C2C3C=CC(C3)C2C(=O)O)cc1", "note": "(stereo unspecified)", "Potency": "19 µM (active)"}
{"smiles": "COc1cccc(OC)c1C(=O)Nc1ccc(Cc2ccncc2)cc1", "activity change, negative = inhibition": -10.8}
{"smiles": "O=C(Cn1nnc2ccccc2c1=O)Nc1cc(C(F)(F)F)ccc1N1CCOCC1", "activity change, negative = inhibition": -0.915}
{"smiles": "COc1cccc(C(=O)c2sc3nc(-c4ccccc4)cc(C(F)(F)F)c3c2N)c1", "activity change, negative = inhibition": -0.554}
{"smiles": "C/C(Cc1ccccc1)=N\\NC(=O)CNC(=O)c1ccc2c(c1)OCCO2", "activity change, negative = inhibition": -18}
{"smiles": "Cc1ccc(NC(=S)N2CCN(c3ncccn3)CC2)cc1C", "activity change, negative = inhibition": 0.0229}
{"smiles": "CCS(=O)(=O)C1=NSC2=NC(=O)/C(=C\\c3cc(C)n(-c4cccc(OC)c4)c3C)C(=N)N21", "Potency": "6.75 µM (active)"}
{"smiles": "O=[N+]([O-])c1ccc(NCCCO)c(C(F)(F)F)c1", "activity change, negative = inhibition": 2.46}
{"smiles": "Cc1cccn2c(=O)c(C=O)c(Nc3ccc(S(N)(=O)=O)cc3)nc12", "activity change, negative = inhibition": 0.613}
{"smiles": "C/C(CC(=O)Nc1cccc(F)c1)=N\\NC(=O)C(=O)NC1CCCCC1", "activity change, negative = inhibition": -1.86}
{"smiles": "COc1ccc(CNC(=O)c2ccc(NC(=O)N3CC4CCCN4c4ccccc43)cc2)cc1", "note": "(stereo unspecified)", "activity change, negative = inhibition": -15.4}
{"smiles": "COc1ccc(/C=C2/SC(=O)N(CCCCCC(=O)Nc3ccccc3C(=O)O)C2=S)cc1", "Potency": "16.9 µM (active)"}
{"smiles": "CC1(C)Cc2c(sc(NC(=O)C(=O)N3CCOCC3)c2C#N)CO1", "activity change, negative = inhibition": 0.455}
{"smiles": "Nc1c(C(=O)c2cccs2)sc2nsc(SCCN3CCCCC3)c12", "Potency": "5.36 µM (active)"}
{"smiles": "Cc1ccc(C(=O)NCCc2nnc(SCC(=O)Nc3cccc(C(=O)O)c3)n2C)cc1", "Potency": "10.7 µM (active)"}
{"smiles": "O=C(CCc1ccccc1)Nc1cccc(-c2nnc(-c3ccco3)o2)c1", "activity change, negative = inhibition": -2.35}
{"smiles": "Cc1ccc(-c2onc(C)c2C)cc1S(=O)(=O)Nc1ccccn1", "activity change, negative = inhibition": -14.3}
{"smiles": "COc1ccc(N2CCN(C(=O)COc3ccc4c(C)cc(=O)oc4c3)CC2)cc1", "activity change, negative = inhibition": 1.41}
{"smiles": "CCOC(=O)C1CCCN(C(=O)Cn2ncc3c(C)n(Cc4ccc(F)cc4)c(C)c3c2=O)C1", "note": "(stereo unspecified)", "activity change, negative = inhibition": -11.5}
{"smiles": "COc1ccc2cc(CNc3ccc(OC)c(OC)c3)c(=O)n(CC(=O)Nc3ccccc3F)c2c1", "activity change, negative = inhibition": 5.48}
{"smiles": "O=C(O)c1ccc2c(=O)n3c(nc2c1)/C(=C/c1ccc(Cl)c([N+](=O)[O-])c1)CC3", "activity change, negative = inhibition": 0.928}
{"smiles": "COc1ccc(-c2nnc(SC(C)C(=O)NC3CC3)o2)cc1", "note": "(stereo unspecified)", "activity change, negative = inhibition": -9.71}
{"smiles": "COc1ccc(-c2c(-c3cc(OC)cc(OC)c3)n(C)c3ccc(-c4ccn[nH]4)cc23)cc1", "activity change, negative = inhibition": -0.353}
{"smiles": "COc1ccc(N2C(=O)CSC23C(=O)N(Cc2cccc(F)c2)c2ccccc23)cc1Cl", "note": "(stereo unspecified)", "activity change, negative = inhibition": -0.272}
{"smiles": "CCCc1cc(=O)oc2c(C)c(OCC(=O)Nc3ccccn3)ccc12", "Potency": "1.69 µM (active)"}
{"smiles": "O=S(=O)(NCc1ccccc1Cl)c1cnc[nH]1", "activity change, negative = inhibition": -0.378}
{"smiles": "c1cc(-n2cnnn2)ccc1NC1=NCCC1", "activity change, negative = inhibition": -0.318}
{"smiles": "Cc1c(C(=O)Nc2cccc(Cl)c2)oc2ccc(S(=O)(=O)N3CCOCC3)cc12", "activity change, negative = inhibition": 2.19}
{"smiles": "Cc1ccc(OCC(=O)OCc2cc(=O)n3nc(C4CC4)sc3n2)cc1C", "activity change, negative = inhibition": -5.73}
